Source: PubChem BioAssay (NCI)
About 83,000 compounds went through this panel and 20% of them were active in at least one assay; those are over-represented in the sample as a whole.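 Note: values are percent growth. 100 is the growth of untreated cells, values between 100 and 0 indicate rising inhibition; between -100 and 0 indicates cell death.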 Unmarked numbers belong to inactive results. The source made the active and inactive calls. Rule for the calls: active = growth percent below 10; inactive = the rest.

Tests used:
Assay in all cases: NCI-60 one-dose screen, 48 h (100 = growth as untreated, 0 = no growth, -100 = all killed)
Details in all cases: 10 µM
NCI-H23 lung = test system: NCI-H23 lung
NCI-H226 lung = test system: NCI-H226 lung
NCI-H322M lung = test system: NCI-H322M lung
HOP-62 NSCLC = test system: HOP-62 NSCLC
NCI-H460 lung = test system: NCI-H460 lung
HOP-92 NSCLC = test system: HOP-92 NSCLC
NCI-H522 lung = test system: NCI-H522 lung
A549/ATCC NSCLC = test system: A549/ATCC NSCLC
786-0 renal = test system: 786-0 renal
COLO 205 colon = test system: COLO 205 colon
DU-145 prostate = test system: DU-145 prostate
K-562 leukemia = test system: K-562 leukemia
MALME-3M melanoma = test system: MALME-3M melanoma
MDA-MB-231 breast = test system: MDA-MB-231 breast
RXF 393 renal = test system: RXF 393 renal
SF-268 CNS = test system: SF-268 CNS
SF-295 CNS = test system: SF-295 CNS
SF-539 CNS = test system: SF-539 CNS
UACC-257 melanoma = test system: UACC-257 melanoma
M14 melanoma = test system: M14 melanoma

SMILES	growth (NCI-H23 lung)	growth (NCI-H226 lung)	growth (NCI-H322M lung)	growth (HOP-62 NSCLC)	growth (NCI-H460 lung)	growth (HOP-92 NSCLC)	growth (NCI-H522 lung)	growth (A549/ATCC NSCLC)	growth (786-0 renal)	growth (COLO 205 colon)	growth (DU-145 prostate)	growth (K-562 leukemia)	growth (MALME-3M melanoma)	growth (MDA-MB-231 breast)	growth (RXF 393 renal)	growth (SF-268 CNS)	growth (SF-295 CNS)	growth (SF-539 CNS)	growth (UACC-257 melanoma)	growth (M14 melanoma)
O=C(c1ccc(Cl)cc1)C1[C@H](c2ccc(Br)cc2)[C@@H](c2ccccc2)NC12C(=O)Nc1ccc(Cl)cc12 (stereo not given in full)	-83.6% (active)	-85.6% (active)	-28.6% (active)	-73.4% (active)	-63% (active)	-69.2% (active)	-79.5% (active)	-44% (active)	-68% (active)	-87.7% (active)	-27.9% (active)	-31.2% (active)	-97.7% (active)	-95.3% (active)	-88.8% (active)	-7.66% (active)	-84% (active)	-58.5% (active)	-49.4% (active)	6.42% (active)
O=C1Nc2ccc(F)cc2/C1=C/c1cccc(OCc2ccccn2)c1	58.3%	49.9%	77%	78.9%	36.5%	26.5%	-14.1% (active)	77.4%	56%	98.8%	42.5%	4.79% (active)	54.1%	30.7%	28.3%	23.4%	24.3%	35.5%	44.1%	36.3%
Cc1ccc([N+](=O)[O-])c(C(=O)Nc2ccc(-c3ccc4c(c3)NC(=O)/C4=C\c3ccc[nH]3)cc2)c1	21%	52%	48.9%	86%	0.658% (active)	109%	39.5%	47%	61.6%	8.99% (active)	10.5%	28%	55.5%	55.1%	87.4%	14.2%	-65.3% (active)	73.7%	81.4%	34.2%
O=C(c1ccc(O)cc1)C1[C@H](c2ccccc2Br)[C@@H](c2ccccc2)NC12C(=O)Nc1ccc(Br)cc12 (stereo not given in full)	46.4%	36.5%	55.6%	53.2%	31.1%	53.3%	0.143% (active)	34.4%	47.8%	29.7%	70.2%	29.9%	78.7%	46.3%	55.3%	40%	26.6%	49.1%	65.4%	54.6%
CN1C(=O)/C(=C/c2ccc3ncsc3c2)NC1=NC12CC3CC(CC(O)(C3)C1)C2	-21.1% (active)	-1.04% (active)	9.71% (active)	16.7%	9.92% (active)	22.1%	-46.8% (active)	16.7%	11.1%	-37.9% (active)	12.2%	11.9%	-15% (active)	0.441% (active)	-22.7% (active)	24.5%	14.1%	-32.1% (active)	-17% (active)	36.9%
N#Cc1c(-c2ccc(F)cc2)nc(SCc2ccc(F)cc2)nc1N1CCOCC1	71.8%	48.4%	78.4%	24.3%	73.9%	34.3%	55%	69%	24.7%	97.7%	77.8%	83.8%	58.6%	50.5%	41.6%	43.4%	36.9%	49%	77.1%	92.2%
Cn1cc(-c2cc(N)n3nc(-c4c[nH]c5ccc(Br)cc45)cc3n2)c2cc(Br)cnc21	-81.5% (active)	-55.3% (active)	11.7%	-69.2% (active)	2.27% (active)	-63.2% (active)	-72% (active)	-45.8% (active)	-75% (active)	-90.9% (active)	-75.6% (active)	-27.4% (active)	-92.1% (active)	-82.5% (active)	-71.2% (active)	-22.5% (active)	-86.4% (active)	-97.6% (active)	-65.4% (active)	-90.6% (active)
COc1ccccc1[C@H]1C(C(=O)c2ccc(Cl)cc2)C2(N[C@@H]1c1ccccc1)C(=O)Nc1ccccc12 (stereo not given in full)	-55.3% (active)	-53.2% (active)	10.3%	-21.9% (active)	-27.2% (active)	-21.8% (active)	-27.5% (active)	9.22% (active)	-15% (active)	-88.2% (active)	3.98% (active)	0.571% (active)	-37.4% (active)	-71.9% (active)	-73.8% (active)	10.2%	-63.6% (active)	-60.8% (active)	-2.04% (active)	5.88% (active)
O=C1NC(=NC23CC4CC(CC(C4)C2)C3)N/C1=C\c1ccc2ncccc2n1	-53.7% (active)	-15.6% (active)	-10.2% (active)	-5.42% (active)	-8.97% (active)	-14.6% (active)	-20.6% (active)	2.65% (active)	2.78% (active)	-19.3% (active)	2.14% (active)	13.6%	-41.3% (active)	-18.5% (active)	-78.1% (active)	-29.8% (active)	-27.5% (active)	-77.7% (active)	-4.23% (active)	14.5%
CN(C(=O)c1ccc(C(F)(F)F)cc1C(F)(F)F)c1sc2c(c1C#N)CCC(=O)C2	50%	102%	93.6%	92%	113%	80.6%	-59.7% (active)	94.4%	85.2%	112%	103%	6.49% (active)	99%	71.1%	7.86% (active)	85%	65.1%	-37.6% (active)	99%	73.9%
COC[C@@H](CC(C)C)N=C1N/C(=C\c2ccc3ncsc3c2)C(=O)N1C	-17.7% (active)	11.4%	9.12% (active)	-9.28% (active)	21.2%	19.1%	-29.6% (active)	15.9%	14.9%	-28.4% (active)	20.9%	17.7%	7.51% (active)	0.748% (active)	-19.2% (active)	19.1%	23.2%	-15.6% (active)	6.69% (active)	38.1%
Cc1cc2nc3c4ccccc4n(CCO)c3nc2cc1C	60.1%	69.7%	92.4%	68.8%	98.3%	34.9%	78.8%	97.6%	12.1%	106%	58%	74.4%	37.8%	18.5%	38.6%	78.1%	66%	37.1%	91.7%	84.6%
O=C(NC(=S)N1CCN(c2ncnc3c2cnn3-c2ccccc2)CC1)c1ccc(Cl)cc1	55.5%	52.3%	66.8%	-2.01% (active)	53.3%	14.7%	38%	54.3%	27.8%	77.4%	81.1%	61.5%	56.1%	57.1%	43.1%	41.2%	34.2%	11.2%	83.8%	79.9%
CC(=O)Nc1ccc(-n2cnc3cc(-c4ccc(NS(C)(=O)=O)cc4)ccc32)cc1	61%	-68.4% (active)	59.1%	75.4%	33.4%	39.7%	46.9%	57%	52.3%	63.9%	58.2%	24%	75.6%	49.4%	92.5%	47.3%	51%	65.3%	64.4%	61.9%
N#Cc1c(NC(=O)c2ccc(C(F)(F)F)cc2)sc2c1CCC(O)=C2	23.9%	46.9%	46.1%	26.3%	14.6%	38.7%	1.61% (active)	34.7%	53.3%	60.9%	38.5%	8.86% (active)	23.2%	13.5%	14.6%	43.3%	17.5%	3.2% (active)	36%	13%
COc1ccc2[nH]c(=O)c(CSc3cccc(N)c3)cc2c1	79.2%	74.5%	74.6%	61.5%	20.7%	76.5%	62.6%	46.4%	55%	2.77% (active)	59.4%	15.6%	97.1%	72.7%	84.8%	58%	31.2%	71.3%	62.3%	24%
